Results filed as inconclusive are left out. Calls of active or inactive are those of the source. Unless noted, calls come from the whole dose curve; as a rule, active = well fitted curve in the direction sought with a large enough effect in the repeat runs; inconclusive = weak or mixed curves; inactive = no such curve, though single readings can be large; an effect the other way counts as inactive or inconclusive.
Tests used:
[1] = qHTS assay to identify small molecule antagonists of the estrogen related receptor (ERR) signaling pathway from Tox21 library - cell viability counter screen (AID 1224834); note: nearly all actives have a fitted effect of over 30% in size
Method in brief: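 ERR reporter cells were plated 6 h before compound addition, then exposed to test compounds in DMSO for 17.5 h at 37 C. Viability was read as CellTiter-Fluor fluorescence after a 30-minute incubation at 37 C.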

[2] = biological target: Luciferin 4-monooxygenase (Photinus pyralis) (UniProt P08659); experiment: qHTS assay to identify small molecule inhibitors of firefly luciferase (AID 1224835); note: series mostly up to about 120 µM; nearly all actives have a fitted effect of over 25% in size
Method in brief: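 Biochemical qHTS: compounds run as interplate titrations against purified firefly enzyme, with D-luciferin and ATP each at its KM concentration. Light output recorded by CCD imaging.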

[3] = qHTS assay to identify small molecule agonists of the constitutive androstane receptor (CAR) signaling pathway - cell viability counter screen (AID 1224836); note: series mostly up to about 92 µM; nearly all actives have a fitted effect of over 45% in size
Method in brief: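 Cells were seeded and incubated 4 hrs. Compounds were added across 15 concentrations together with PK11195 at 0.75 uM final. Plates were incubated 23 hrs at 37 C. CellTiter-Fluor was added and fluorescence measured.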

[4] = qHTS assay to identify small molecule antagonists of the constitutive androstane receptor (CAR) signaling pathway - cell viability counter screen (AID 1224837); note: series mostly up to about 92 µM; nearly all actives have a fitted effect of over 45% in size
Method in brief: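 HepG2 cells stably expressing hCAR and a CYP2B6-2.2kb reporter were plated and pre-incubated 4 hr at 37 C/5% CO2, then given compounds at 15 concentrations plus 50 nM CITCO (final). After 23 hr, viability was read by CellTiter-Fluor fluorescence.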

[5] = biological target: Nuclear receptor subfamily 1 group I member 3 (Homo sapiens) (UniProt Q14994); experiment: qHTS assay to identify small molecule antagonists of the constitutive androstane receptor (CAR) signaling pathway (AID 1224838); note: nearly all actives have a fitted effect of over 40% in size
Method in brief: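 HepG2 cells stably co-transfected with hCAR and a CYP2B6-2.2kb luciferase reporter were seeded 4 h before compound addition at 15 concentrations. Cells were stimulated with 50 nM CITCO (final) for 24 h at 37 C; luciferase luminescence was then read.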

[6] = biological target: Nuclear receptor subfamily 1 group I member 3 (Homo sapiens) (UniProt Q14994); experiment: qHTS assay to identify small molecule agonists of the constitutive androstane receptor (CAR) signaling pathway (AID 1224839);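 note: HepG2 cells stably carrying human CAR and a CYP2B6 luciferase reporter; series mostly up to about 92 µM; nearly all actives have a fitted effect of over 15% in size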
Method in brief: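 Cells were plated and incubated 4 hrs, then dosed with compounds at 15 concentrations. PK11195 was added to 0.75 uM final. After 24 hrs at 37 C, luciferase luminescence was measured.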

[7] = qHTS assay to identify small molecule antagonists of the estrogen related receptor signaling pathway with the pleiotropic PPARgamma coactivator (PGC) from Tox21 10K library - cell viability counter screen (AID 1224840; active = well fitted cell-killing curve with a large enough effect in the repeat runs, not every such curve was filed as active; note: nearly all actives have a fitted effect of over 40% in size)
Method in brief: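 PGC/ERR cells were seeded at 2,000 cells/well and left 6 hours at 37 C/5% CO2 before pin-tool addition of compounds in DMSO. After 17.5 hours at 37 C, CellTiter-Fluor was added and fluorescence read 30 minutes later.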

[8] = qHTS assay to identify small molecule agonists of the hypoxia (HIF-1) signaling pathway - cell viability counter screen (AID 1224844; calls by dose curve; note: nearly all actives have a fitted effect of over 50% in size)
Method in brief: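 HRE-bla ME-180 cells in medium with 0.5% dialyzed FBS were preincubated 5 hrs at 37C, exposed to compounds for 17 hrs, then viability was read as CellTiter-Glo luminescence after 30 min at room temperature, in the reporter wells.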

[9] = qHTS assay to identify small molecule agonists of H2AX (AID 1224845; active = well fitted activation curve with a large enough effect in the signal ratio in the repeat runs, not every such curve was filed as active; the % refers to the signal ratio)
Method in brief: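 Wild-type CHO-K1 cells, plated overnight, exposed 3hr at 37C to 15 concentrations (0.76% DMSO final). Lysed, then HTRF anti-pH2AX (S139) cryptate and anti-H2AX-d2 antibodies, 24 hr room temperature; 665/620 nm emission read.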

[10] = qHTS assay to identify small molecule agonists of the hypoxia (HIF-1) signaling pathway (AID 1224846; active = well fitted activation curve with a large enough effect in the signal ratio in the repeat runs, not every such curve was filed as active; the % refers to the signal ratio)
Method in brief: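 HRE-bla ME-180 cells (beta-lactamase reporter under hypoxia response element) were plated at 2,000 cells/well in medium with 0.5% dialyzed FBS, rested 5 hrs, then given compounds in DMSO for 17 hrs at 37C, 5% CO2. Reporter induction was read with CCF4-AM FRET substrate.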

[11] = qHTS assay to identify small molecule agonists of H2AX - cell viability counter screen (AID 1224847; calls by dose curve; note: top concentration of the series differs between compounds; nearly all actives have a fitted effect of over 30% in size)
Method in brief: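 Cytotoxicity counter screen in wild-type CHO-K1 cells: a 3 hr compound treatment at 37C across 15 concentrations, followed by CellTiter-Glo luminescence to gauge viable cells.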

[12] = qHTS RealTime-Glo MT Cell Viability Assay in HepG2 cells - 24 hour (AID 1224867); note: nearly all actives have a fitted effect of over 50% in size
Method in brief: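 Compound treatment began 5 h after plating HepG2 cells (600/well) with NanoLuc luciferase and prosubstrate. Plates stayed at 37 C for 40 h; luminescence was captured at six time points, 0 h through 40 h.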

[13] = qHTS RealTime-Glo MT Cell Viability Assay in HEK293 cells - 32 hour (AID 1224868); note: top concentration of the series differs between compounds; nearly all actives have a fitted effect of over 50% in size
Method in brief: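 Quantitative high-throughput screen of the Tox21 10K library in HEK293: cells and RealTime-Glo reagents plated together, compound added at 5 h, luminescence monitored through 40 h at 37 C.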

[14] = A CellTox Green Cytotoxicity Assay to monitor cytotoxicity in HEK293 cells - 0 hour (AID 1224869); note: nearly all actives have a fitted effect of over 50% in size
Method in brief: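 HEK293 cells premixed with CellTox Green dye were seeded at 600 cells/well and left 5 h at 37 C/5% CO2 before pin transfer of 23 nL compound in DMSO. Fluorescence from dye bound to dead-cell DNA was read during 40 h treatment.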

[15] = biological target: Thyrotropin receptor (Homo sapiens) (UniProt P16473); experiment: qHTS assay to identify small molecule agonists of the thyroid stimulating hormone receptor (TSHR) signaling pathway (AID 1224843; calls by dose curve; note: nearly all actives have a fitted effect of over 45% in size)
Method in brief: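 TSHR-HEK293 cells in agonist mode, 30 min room-temperature step, then cAMP measured by competitive HTRF (cAMP-d2 with anti-cAMP cryptate) after 1 h at room temperature. Tested at 15 concentrations in triplicate.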

[16] = qHTS RealTime-Glo MT Cell Viability Assay in HepG2 cells - 40 hour (AID 1224870); note: nearly all actives have a fitted effect of over 50% in size
Method in brief: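 HepG2 cells (600/well) mixed with RealTime-Glo MT reagent, settled 5 h at 37 C/5% CO2 before compound addition. Nonlytic NanoLuc luminescence from viable-cell prosubstrate reduction read repeatedly during 40 h treatment at 37 C.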

Measured: Potency

Chain of Thyrotropin receptor (Homo sapiens) (P16473 whole entry, looked up): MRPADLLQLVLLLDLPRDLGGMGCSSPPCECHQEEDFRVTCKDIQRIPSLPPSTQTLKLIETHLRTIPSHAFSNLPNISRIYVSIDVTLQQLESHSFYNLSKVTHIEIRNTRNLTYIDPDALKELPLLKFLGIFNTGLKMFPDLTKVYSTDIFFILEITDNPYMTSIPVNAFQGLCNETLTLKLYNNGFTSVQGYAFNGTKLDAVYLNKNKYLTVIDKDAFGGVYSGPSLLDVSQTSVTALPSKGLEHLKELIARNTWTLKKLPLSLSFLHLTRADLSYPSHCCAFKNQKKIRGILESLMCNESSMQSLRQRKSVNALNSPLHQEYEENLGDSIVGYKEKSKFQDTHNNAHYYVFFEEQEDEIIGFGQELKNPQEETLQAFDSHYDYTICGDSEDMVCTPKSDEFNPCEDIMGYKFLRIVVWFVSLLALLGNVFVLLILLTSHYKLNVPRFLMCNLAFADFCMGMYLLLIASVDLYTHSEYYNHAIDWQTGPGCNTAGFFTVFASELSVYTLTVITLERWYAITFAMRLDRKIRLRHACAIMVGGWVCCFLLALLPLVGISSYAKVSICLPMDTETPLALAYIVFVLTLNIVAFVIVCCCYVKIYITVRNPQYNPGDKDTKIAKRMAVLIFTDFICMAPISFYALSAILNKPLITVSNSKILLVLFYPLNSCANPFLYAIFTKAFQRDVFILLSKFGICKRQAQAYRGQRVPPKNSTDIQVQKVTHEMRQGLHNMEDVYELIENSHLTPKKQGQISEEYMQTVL
Chain of Nuclear receptor subfamily 1 group I member 3 (Homo sapiens) (Q14994 whole entry, looked up): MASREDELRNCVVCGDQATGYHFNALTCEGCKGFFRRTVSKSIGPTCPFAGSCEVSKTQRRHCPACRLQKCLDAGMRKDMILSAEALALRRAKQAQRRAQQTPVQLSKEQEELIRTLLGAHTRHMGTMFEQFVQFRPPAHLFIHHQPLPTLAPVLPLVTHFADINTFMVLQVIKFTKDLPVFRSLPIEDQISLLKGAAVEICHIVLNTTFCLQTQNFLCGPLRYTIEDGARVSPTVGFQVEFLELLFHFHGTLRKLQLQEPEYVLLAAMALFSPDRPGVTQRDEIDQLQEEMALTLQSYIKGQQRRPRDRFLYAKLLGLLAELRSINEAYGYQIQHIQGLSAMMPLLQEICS
Chain of Luciferin 4-monooxygenase (Photinus pyralis) (P08659 whole entry, looked up): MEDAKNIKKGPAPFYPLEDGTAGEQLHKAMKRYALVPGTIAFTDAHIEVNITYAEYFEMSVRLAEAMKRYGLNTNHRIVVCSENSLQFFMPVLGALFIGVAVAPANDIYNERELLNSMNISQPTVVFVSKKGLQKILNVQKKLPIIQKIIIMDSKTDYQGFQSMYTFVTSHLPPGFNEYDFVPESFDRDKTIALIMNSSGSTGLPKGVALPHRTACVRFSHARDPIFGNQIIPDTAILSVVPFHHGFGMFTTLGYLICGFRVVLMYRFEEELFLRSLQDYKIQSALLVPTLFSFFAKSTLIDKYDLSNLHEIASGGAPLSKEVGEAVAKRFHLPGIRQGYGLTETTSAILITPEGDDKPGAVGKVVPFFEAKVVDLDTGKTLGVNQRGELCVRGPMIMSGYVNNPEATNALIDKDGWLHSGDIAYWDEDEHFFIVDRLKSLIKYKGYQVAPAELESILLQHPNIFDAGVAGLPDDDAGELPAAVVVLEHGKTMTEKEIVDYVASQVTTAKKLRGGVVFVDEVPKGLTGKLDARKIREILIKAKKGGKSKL

Cc1c[nH]c(=S)[nH]c1=O
not listed: [15] | [16]
inactive: all other assays above

CC(C)=CCCC(C)CCOC=O (configuration not stated)
inactive: all assays above

CCCS(=O)c1ccc2nc(NC(=O)OC)[nH]c2c1 (configuration not stated)
not listed: [13]
inactive: all other assays above

O=C1CCCCCCCCCCC(=O)OCCO1
not listed: [11] | [15]
inactive: all other assays above

CC1=C(O)C(=O)OC1C (configuration not stated)
inactive: all assays above

Nc1cccc(S(=O)(=O)O)c1
not listed: [8] | [16]
inactive: all other assays above

CCCCN1C[C@H](O)[C@@H](O)[C@H](O)[C@H]1CO
not listed: [10] | [13]
inactive: all other assays above

CN1CCN(c2c(F)cc3c(=O)c(C(=O)O)cn4c3c2SCC4)CC1
not listed: [9] | [16]
inactive: all other assays above

CCN(CC)CCNC(=O)COc1ccc(Cl)cc1
not listed: [15]
inactive: all other assays above
